The values that follow come from the supplement of paper PMC13380429.

The subject of this assay is Vero E6 infected with SARS-CoV-2. As to the kind of experiment: inhibition of SARS-CoV-2 cytopathic effect; higher = more antiviral protection, active = above 15. The settings on record: 48 h.

Structures are written as SMILES. Unmarked numbers belong to inactive results.

`O=S(=O)(c1ccccc1)N(CC(F)(F)F)c1ccc(C(O)(C(F)(F)F)C(F)(F)F)cc1`: the “inhibition of SARS-CoV-2 cytopathic effect” value (“inhibition” below) was 1.99% (1 nM); 0.95% (8.33 nM); -0.31% (100 nM); 2.71% (833.33 nM); -0.14% (10000 nM).

`O=C(Cc1ccc(-c2ccc(OCCN3CCOCC3)cc2)cn1)NCc1ccccc1`: the “inhibition” value is -1.67% (1 nM); 0.24% (8.33 nM); -3.29% (100 nM); -1.51% (833.33 nM); -1.44% (10000 nM).

Take `CNCCC(Oc1ccccc1OC)c1ccccc1` (stereo not given) [nisoxetine]: the “inhibition” value is, setting by setting: (1 nM) -1.97%; (8.33 nM) 0.21%; (100 nM) 4.4%; (833.33 nM) 7.73%; (10000 nM) -0.07%.

On to `O=C(CC(c1ccccc1)c1ccccc1)N1CCN(C(c2ccccc2)c2ccccc2)CC1`, for which the “inhibition” value (1 nM) is -0.56%; the “inhibition” value (8.33 nM) is -1.82%; the “inhibition” value (100 nM) was -3.93%; the “inhibition” value (833.33 nM) is 1.53%; the “inhibition” value (10000 nM) is 3.27%.

In the case of `C[C@H]1NCc2cc(-c3ccc4c(=O)c(C(=O)O)cn(C5CC5)c4c3OC(F)F)ccc21` [garenoxacin], the “inhibition” value is -4.16% (1 nM); -1.9% (8.33 nM); 1.67% (100 nM); 3.28% (833.33 nM); 1.04% (10000 nM).

As to `O=C(/C=C/c1ccc2ccc(C(F)(F)F)cc2n1)c1ccncc1`, the “inhibition” value (1 nM) is 1.93%; the “inhibition” value (8.33 nM) is 0%; the “inhibition” value (100 nM) is -3.01%; the “inhibition” value (833.33 nM) was 0.28%; the “inhibition” value (10000 nM) was 5.19%.

Take `C/C(=C\c1ccc(C(=O)O)cc1)c1ccc2c(c1)C(C)(C)CCC2(C)C`: the “inhibition” value runs as follows: (1 nM) -0.5%; (8.33 nM) -1.23%; (100 nM) -2.43%; (833.33 nM) 0.15%; (10000 nM) 3.67%.

On to `O=C(OCC(O)CO)c1ccccc1Nc1ccnc2cc(Cl)ccc12` (stereo not given) [glafenine], for which the “inhibition” value (1 nM) was -1.53%; the “inhibition” value (8.33 nM) is 0.88%; the “inhibition” value (100 nM) is 2.29%; the “inhibition” value (833.33 nM) is -3.09%; the “inhibition” value (10000 nM) is -2.34%.

For the compound `Cc1nc2c(c(=O)[nH]1)CSCC2`, the “inhibition” value is, setting by setting: (1 nM) 1.12%; (8.33 nM) -1.82%; (100 nM) 0.46%; (833.33 nM) 0.11%; (10000 nM) 4.1%.

Turning to `CO[C@@H]1COCC[C@@H]1N[C@@H]1CC[C@@](C(=O)N2CCc3ncc(C(F)(F)F)cc3C2)(C(C)C)C1`, the “inhibition” value was 0.39% (1 nM); -0.35% (8.33 nM); 0.03% (100 nM); -0.05% (833.33 nM); -5.58% (10000 nM).

For `CC(C)[C@](O)(c1ccc2cc(OC(F)F)c(OC(F)F)cc2c1)c1c[nH]nn1`, the “inhibition” value was -0.91% (1 nM); 2.28% (8.33 nM); 2.85% (100 nM); 5.3% (833.33 nM); 6.8% (10000 nM).

In the case of `CC(C)(O)CNc1nc(Nc2ccnc(C(F)(F)F)c2)nc(-c2cccc(C(F)(F)F)n2)n1` [enasidenib], the “inhibition” value (1 nM) is -2.39%; the “inhibition” value (8.33 nM) was -0.28%; the “inhibition” value (100 nM) is -1.11%; the “inhibition” value (833.33 nM) was -2.37%; the “inhibition” value (10000 nM) is -1.07%.

For `CNC(=O)c1cc(Oc2ccc(NC(=O)Nc3ccc(Cl)c(C(F)(F)F)c3)cc2)ccn1` [sorafenib], the “inhibition” value (1 nM) is -0.83%; the “inhibition” value (8.33 nM) was 1.38%; the “inhibition” value (100 nM) was 2.59%; the “inhibition” value (833.33 nM) is 2.85%; the “inhibition” value (10000 nM) was 16.4% (active).

`CC(C)(C)C(=O)C(Oc1ccc(Cl)cc1)n1ccnc1` (stereo not given) [climbazole]: the “inhibition” value reads like this: (1 nM) -1.08%; (8.33 nM) 1.03%; (100 nM) -1.59%; (833.33 nM) -1.58%; (10000 nM) 0.15%.

In the case of `CCCCN(Cc1ccc(C(=O)NO)cc1)C(=O)Nc1ccccc1` [nexturastat-A], the “inhibition” value is, setting by setting: (1 nM) 0.96%; (8.33 nM) 0.67%; (100 nM) -0.8%; (833.33 nM) -3.85%; (10000 nM) -13.9%.

As to `CC(C)c1nc(N(C)S(C)(=O)=O)nc(-c2ccc(F)cc2)c1/C=C/[C@@H](O)C[C@@H](O)CC(=O)O` [rosuvastatin], the “inhibition” value reads like this: (1 nM) -0.46%; (8.33 nM) 0.22%; (100 nM) -2.09%; (833.33 nM) -3.33%; (10000 nM) -2.75%.

Consider `O=C(c1cccc(Cl)c1F)N1CCN(Cc2cccc(Nc3nccs3)n2)CC1`, for which the “inhibition” value was -0.75% (1 nM); -9.29% (8.33 nM); 0.91% (100 nM); -4.51% (833.33 nM); -1.08% (10000 nM).

Consider `Cc1cc(/C=C/C#N)cc(C)c1Nc1ccnc(Nc2ccc(C#N)cc2)n1` [rilpivirine], for which the “inhibition” value reads like this: (1 nM) 0.35%; (8.33 nM) -3.25%; (100 nM) -2.82%; (833.33 nM) -1.06%; (10000 nM) -6.76%.

As to `CCC(CC)Nc1cc(C)nc(Oc2c(C)cc(C)cc2C)c1C`, the “inhibition” value is -0.56% (1 nM); 0.65% (8.33 nM); -1.28% (100 nM); 0.01% (833.33 nM); -1.59% (10000 nM).
